# According to PubChem BioAssay:
# Calls of active or inactive are those of the source.
# Assays:
# [1] = test system: Plasmodium falciparum Sir2 (PF13_0152, Sir2A); test: Plasmodium falciparum Sir2A binding compounds – biochemical, small-molecule microarray, 635 nm fluorescence, primary screen (AID 1098); details: fluorescence 635 nm, higher = more signal;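 note: score merges spot fluorescence intensity with its signal-to-noise ratio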
# [2] = probe aDKK1 binding to arrayed compounds – biochemical, biotinylated probe, 635/667 nm fluorescence, primary screen (AID 1099); details: small-molecule microarray, higher = more signal;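 note: score merges 667nm spot fluorescence with signal to noise across triplicate slides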
# [3] = probe aCHRDL2 binding to arrayed compounds – biochemical, biotinylated probe, 635/667 nm fluorescence, primary screen (AID 1100); details: small-molecule microarray, higher = more signal
# [4] = change in splice reporter luminescence, either direction, cell-based, HEK293, spliceosome inhibition project, primary screen (AID 1101); details: HEK293 splicing luciferase reporter, 24 h, higher = more signal, called active from +8 up or from −8 down;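 note: HEK293 cells carrying a splicing-competent luciferase reporter gene; test concentration not given here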
# [5] = molecular target: Fibroblast growth factor 10 (Homo sapiens) (UniProt O15520); test: compounds binding fibroblast growth factor 10 – biochemical, small-molecule microarray, 635 nm fluorescence, primary screen (AID 1102); details: FGF10 binding, fluorescence 635 nm, higher = more signal
# [6] = test system: glycogen synthase kinase-3 (GSK3A per assay name; protocol says GSK3B); test: compounds binding glycogen synthase kinase-3 – biochemical, small-molecule microarray, 635 nm fluorescence, GSK3A, primary screen (AID 1103); details: fluorescence 635 nm, higher = more signal; note: the record names both GSK3A and GSK3B
# [7] = molecular target: Epidermal growth factor receptor (Homo sapiens) (UniProt P00533); test: compounds binding epidermal growth factor receptor – biochemical, small-molecule microarray, 635 nm fluorescence, primary screen (AID 1104); details: EGFR binding, higher = more signal;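 note: score merges 667 nm emission intensity with spot signal to noise over triplicate slides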
# [8] = molecular target: Follistatin-related protein 3 (Homo sapiens) (UniProt O95633); test: compounds binding follistatin-related protein 3 – biochemical, small-molecule microarray, 635 nm fluorescence, primary screen (AID 1105); details: FSTL3 binding, higher = more signal;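 note: score merges emission near 667 nm and signal to noise per printed spot across three slides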
# [9] = molecular target: Dickkopf-related protein 1 (Homo sapiens) (UniProt O94907); test: small molecules binding DKK1 protein – biochemical, small-molecule microarray, 635 nm fluorescence scan, primary screen (AID 1106); details: higher = more signal;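 note: score merges emission near 667 nm with signal to noise over three replicate slides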
# [10] = test system: Inhibin beta A chain (activin A); test: small molecules binding activin A – biochemical, small-molecule microarray, 635 nm fluorescence scan, primary screen (AID 1107); details: INHBA, higher = more signal;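 note: mouse activin A protein probed at 4.33 µg/mL on printed slides; score merges bound-protein fluorescence near 667 nm with spot signal-to-noise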
# [11] = test system: Human papillomavirus type 1a protein E7 (residues 44-93); test: small molecules binding HPV E7 44-93 – biochemical, small-molecule microarray, residues 44-93, 635 nm fluorescence, primary screen (AID 1108); details: fluorescence 635 nm, higher = more signal;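 note: E7 fragment applied at 1 µg/mL in TBST for 1 h at 4 C; score combines spot fluorescence with its signal to noise ratio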
# [12] = hepatitis C replication reporter changes, two-sided – Huh7 cells, luciferase reporter, HCV replication inhibitor project, primary screen (AID 1109); details: Huh7 HCV replicon luciferase reporter, 48 h; higher = more signal;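 note: huh7 hepatoma cells harbouring a luciferase neomycin HCV replicon reporter; luciferase luminescence as measure of HCV replicon replication; test concentration not given here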
# [13] = molecular target: Left-right determination factor 2 (Homo sapiens) (UniProt O00292); test: small molecules binding LEFTY2 protein – biochemical, small-molecule microarray, 635 nm fluorescence scan, primary screen (AID 1110); details: higher = more signal
# [14] = molecular target: Calmodulin-1 (Homo sapiens) (UniProt P0DP23); test: small molecules binding calmodulin-1 with EGTA – biochemical, small-molecule microarray, Cy5-labelled CALM1, profiling panel (AID 1111); details: Cy5-CALM1 binding fluorescence, higher = more signal;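 note: labelled calmodulin applied in Tris saline Tween buffer holding calcium plus EGTA and DTT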
# [15] = molecular target: Calmodulin-1 (Homo sapiens) (UniProt P0DP23); test: small molecules binding Ca-loaded calmodulin-1 – biochemical, small-molecule microarray, Cy5-labelled CALM1, plus calcium, artefact control for SMM control-protein annotation, profiling panel (AID 1112); details: Cy5-CALM1 binding fluorescence, higher = more signal;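 note: score merges spot fluorescence with signal to noise from triplicate slides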
# [16] = probe aWnt5a binding to arrayed compounds – biochemical, biotinylated probe, 635/667 nm fluorescence, primary screen (AID 1113); details: small-molecule microarray, higher = more signal;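 note: score merges 667 nm fluorescence intensity with signal-to-noise per printed feature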
# [17] = probe aShh binding to arrayed compounds – biochemical, biotinylated probe, 635/667 nm fluorescence, primary screen (AID 1114); details: small-molecule microarray, higher = more signal;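 note: probe is biotin-labelled aShh protein from a stem cell growth factor screen; measures binding of labelled protein to compounds printed on the slide; score merges feature fluorescence at 667 nm with signal-to-noise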
# [18] = probe aNog binding to arrayed compounds – biochemical, biotinylated probe, 635/667 nm fluorescence, primary screen (AID 1115); details: small-molecule microarray, higher = more signal;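 note: probe is biotinylated aNog protein used at 0.15 µg/mL for 1 h at 4 C; z-score combines 667 nm fluorescence of each spot with its signal to noise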
# [19] = molecular target: Torsin-1A-interacting protein 1 (Homo sapiens) (UniProt Q5JTV8); test: compound microarray binding of lysate hLAP1 – cell lysate, small-molecule microarray, COS7 lysate, 635/667 nm fluorescence, primary screen (AID 1116); details: 635 nm fluorescence, higher = more signal
# [20] = molecular target: Alpha-bungarotoxin (Bungarus multicinctus) (UniProt P60615); test: compounds binding labelled alpha-BTX control protein – biochemical, small-molecule microarray, Alexa647 label, 635/667 nm fluorescence, artefact control for SMM control protein annotation, profiling panel (AID 1117); details: alpha-BTX-A647 binding fluorescence, higher = more signal
# Alpha-bungarotoxin (Bungarus multicinctus), sequence (P60615 whole entry, looked up): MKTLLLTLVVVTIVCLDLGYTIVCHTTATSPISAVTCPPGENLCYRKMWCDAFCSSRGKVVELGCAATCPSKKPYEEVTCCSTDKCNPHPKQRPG
# Epidermal growth factor receptor (Homo sapiens), sequence (P00533 whole entry, looked up): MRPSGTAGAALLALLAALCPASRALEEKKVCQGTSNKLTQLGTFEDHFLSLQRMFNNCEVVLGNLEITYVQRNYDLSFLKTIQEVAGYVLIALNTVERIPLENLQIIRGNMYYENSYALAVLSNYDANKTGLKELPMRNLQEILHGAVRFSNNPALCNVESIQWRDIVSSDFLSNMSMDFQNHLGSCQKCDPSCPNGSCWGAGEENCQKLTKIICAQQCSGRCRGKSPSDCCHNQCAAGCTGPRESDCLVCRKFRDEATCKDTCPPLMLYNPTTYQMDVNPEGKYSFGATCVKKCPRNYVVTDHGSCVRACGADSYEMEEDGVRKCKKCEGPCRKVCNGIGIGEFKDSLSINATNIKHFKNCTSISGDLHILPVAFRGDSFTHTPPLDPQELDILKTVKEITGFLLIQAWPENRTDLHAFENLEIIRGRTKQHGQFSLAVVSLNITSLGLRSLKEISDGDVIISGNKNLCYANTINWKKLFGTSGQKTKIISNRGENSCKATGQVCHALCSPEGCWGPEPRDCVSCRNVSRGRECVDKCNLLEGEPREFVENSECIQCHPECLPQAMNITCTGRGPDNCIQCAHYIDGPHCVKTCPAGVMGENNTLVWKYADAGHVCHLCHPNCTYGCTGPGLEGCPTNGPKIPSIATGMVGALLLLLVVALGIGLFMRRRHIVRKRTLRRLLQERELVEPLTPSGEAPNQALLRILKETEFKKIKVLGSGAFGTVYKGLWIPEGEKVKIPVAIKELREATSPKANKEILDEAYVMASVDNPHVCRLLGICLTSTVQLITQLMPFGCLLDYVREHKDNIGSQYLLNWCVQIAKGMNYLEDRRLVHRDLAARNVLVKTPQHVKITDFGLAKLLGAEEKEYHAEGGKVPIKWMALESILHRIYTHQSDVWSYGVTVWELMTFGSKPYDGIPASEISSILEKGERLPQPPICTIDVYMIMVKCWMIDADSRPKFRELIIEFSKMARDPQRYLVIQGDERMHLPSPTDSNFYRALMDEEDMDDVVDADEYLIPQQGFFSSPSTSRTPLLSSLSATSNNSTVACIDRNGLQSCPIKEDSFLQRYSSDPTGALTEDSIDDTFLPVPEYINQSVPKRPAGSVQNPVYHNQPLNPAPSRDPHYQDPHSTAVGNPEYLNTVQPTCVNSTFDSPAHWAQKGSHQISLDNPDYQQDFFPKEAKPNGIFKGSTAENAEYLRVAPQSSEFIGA
# Follistatin-related protein 3 (Homo sapiens), sequence (O95633 whole entry, looked up): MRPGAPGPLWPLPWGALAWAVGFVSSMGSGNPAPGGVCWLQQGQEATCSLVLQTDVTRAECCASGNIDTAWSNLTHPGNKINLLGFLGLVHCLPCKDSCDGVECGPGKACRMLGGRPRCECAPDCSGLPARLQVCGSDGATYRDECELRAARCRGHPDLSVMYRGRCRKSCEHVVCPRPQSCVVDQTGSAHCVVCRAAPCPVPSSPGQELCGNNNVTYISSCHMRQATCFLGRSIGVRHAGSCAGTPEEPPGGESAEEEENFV
# Left-right determination factor 2 (Homo sapiens), sequence (O00292 whole entry, looked up): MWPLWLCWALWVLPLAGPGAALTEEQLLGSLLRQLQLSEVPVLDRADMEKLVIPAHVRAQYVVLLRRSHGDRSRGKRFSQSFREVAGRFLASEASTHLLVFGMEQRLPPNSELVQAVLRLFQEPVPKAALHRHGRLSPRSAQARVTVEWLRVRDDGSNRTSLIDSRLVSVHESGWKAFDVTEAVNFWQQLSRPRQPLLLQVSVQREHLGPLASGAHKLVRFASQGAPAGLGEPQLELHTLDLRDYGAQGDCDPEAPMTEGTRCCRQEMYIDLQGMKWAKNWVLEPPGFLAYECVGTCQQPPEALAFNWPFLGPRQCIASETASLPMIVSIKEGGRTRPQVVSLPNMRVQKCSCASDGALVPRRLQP
# Torsin-1A-interacting protein 1 (Homo sapiens), sequence (Q5JTV8 whole entry, looked up): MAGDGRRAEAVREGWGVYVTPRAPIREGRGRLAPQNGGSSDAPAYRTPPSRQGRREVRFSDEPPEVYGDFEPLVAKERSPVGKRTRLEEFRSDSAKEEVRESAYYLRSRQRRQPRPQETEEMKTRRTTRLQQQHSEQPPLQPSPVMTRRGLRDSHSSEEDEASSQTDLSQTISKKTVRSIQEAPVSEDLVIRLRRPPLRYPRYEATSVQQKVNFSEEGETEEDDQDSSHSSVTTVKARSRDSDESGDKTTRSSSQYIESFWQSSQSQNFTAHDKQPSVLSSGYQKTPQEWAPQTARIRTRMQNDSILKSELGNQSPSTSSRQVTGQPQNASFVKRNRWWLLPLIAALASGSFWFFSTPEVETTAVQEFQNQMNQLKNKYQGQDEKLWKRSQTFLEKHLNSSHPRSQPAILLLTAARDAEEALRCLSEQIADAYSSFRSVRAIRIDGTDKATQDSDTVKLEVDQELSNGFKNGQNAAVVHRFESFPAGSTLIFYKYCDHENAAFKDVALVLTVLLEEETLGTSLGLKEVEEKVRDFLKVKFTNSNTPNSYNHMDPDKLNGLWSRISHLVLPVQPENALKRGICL
# Dickkopf-related protein 1 (Homo sapiens), sequence (O94907 whole entry, looked up): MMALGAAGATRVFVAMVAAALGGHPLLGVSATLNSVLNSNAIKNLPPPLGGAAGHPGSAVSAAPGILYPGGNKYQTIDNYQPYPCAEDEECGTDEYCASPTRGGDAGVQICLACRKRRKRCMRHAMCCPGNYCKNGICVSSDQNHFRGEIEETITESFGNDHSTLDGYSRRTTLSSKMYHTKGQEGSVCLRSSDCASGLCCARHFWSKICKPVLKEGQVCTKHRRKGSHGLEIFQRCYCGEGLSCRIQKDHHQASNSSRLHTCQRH
# Fibroblast growth factor 10 (Homo sapiens), sequence (O15520 whole entry, looked up): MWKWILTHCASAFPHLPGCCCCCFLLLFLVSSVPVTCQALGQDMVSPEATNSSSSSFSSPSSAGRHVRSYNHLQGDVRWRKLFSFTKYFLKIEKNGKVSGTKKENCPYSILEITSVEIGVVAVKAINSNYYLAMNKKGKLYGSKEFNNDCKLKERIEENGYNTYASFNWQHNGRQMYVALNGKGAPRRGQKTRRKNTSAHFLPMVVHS
Structure (SMILES),composite z-score [1],composite z-score [2],composite z-score [3],z-score [4],composite z-score [5],composite z-score [6],composite z-score [7],composite z-score [8],composite z-score [9],composite z-score [10],composite z-score [11],z-score [12],composite z-score [13],composite z-score [14],composite z-score [15],composite z-score [16],composite z-score [17],composite z-score [18],composite z-score [19],composite z-score [20]
C=CCOC(=O)[C@H]1[C@@H]2C(=O)O[C@@H](c3ccccc3)[C@@H](c3ccccc3)N2[C@@H](c2ccc(OCCOC(=O)[C@H]3C[C@H]4C(=O)N[C@@H](CCCCNC(C)=O)C(=O)N4[C@H]3c3cccc(OCCO)c3)cc2)[C@]12C(=O)Nc1ccc(I)cc12,1.14,-0.886,-0.887,-1.5 (inactive),1.49,0.677,0.463,1.43,0.719,0.0677,1.42,-1.21,0.801,-0.0021,-0.451,0.0825,-0.705,-0.632,0.339,0.975
COCCOC(=O)N1C(=O)[C@@]2(c3ccccc31)[C@H](c1ccccc1OCCO)N1[C@H](c3ccccc3)[C@H](c3ccccc3)OC(=O)[C@H]1[C@@H]2C(N)=O,1.28,0.701,0.74,-2.08 (inactive),1.2,1.25,0.888,1.43,1.16,0.186,1.19,-2.76,0.574,1.93,0.208,0.0317,0.0121,0.389,1.29,1.14
C[C@]1(C(=O)NCC(F)(F)F)c2ccccc2C(=O)N(Cc2ccccc2)[C@H]1c1ccc(CO)cc1,0.905,-0.0306,0.543,0.0226 (inactive),-1.63,-1.8,-1.3,-1.47,-1.71,-0.264,-0.0857,-0.501,-0.722,-0.21,0.799,-0.287,-0.147,-0.0799,0.015,-0.553
Cc1ccc(F)cc1S(=O)(=O)N[C@@H]1CCN(Cc2cccc3[nH]ccc23)C1,0.245,-0.374,-0.518,-0.44 (inactive),0.67,0.67,0.719,1.36,0.236,0.741,-0.0347,-1.57,0.682,-0.517,-1.03,-0.0685,-0.153,-0.492,0.852,0.111
CN(C)C(=O)[C@@]1(Cc2ccccc2)COC(c2ccc(OCCCO)cc2)=N1,0.429,-0.246,-0.0283,-0.781 (inactive),-0.304,0.792,0.197,-0.718,-0.59,-0.512,-0.112,-1.4,-0.906,0.153,0.369,-0.319,0.0526,-0.646,2,-0.579
